High-throughput results as filed in PubChem BioAssay.
A selection: hits, their analogues and other compounds. The true share with any hit is near 4.6%.
D1 agonist: activates the human D1 dopamine receptor; hit rate 1% among 360,000; HEK293 T-REx D1 cells, calcium flux, agonist mode; activation, % at 2 µM; P21728; note: 0% is about no effect
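Inducible HEK293 T-REx D1 cells, force-coupled to calcium signalling, were plated at 4000 cells/well with tetracycline and held overnight at 30 C. After no-wash calcium dye loading, compound-evoked calcium rise over 180 s flagged agonists.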
D1 potentiator: potentiators of human D1 dopamine receptor; potentiation, % at 10 µM; HEK293 TREx D1 cells, calcium flux, dopamine EC20 potentiation; hit rate 0.036% among 360,000; in the data active = potentiation above about 30%; note: 0% is about no effect
TRHR agonist: TRH receptor (human) agonism; TRHR cells, calcium flux fluo-8, FDSS agonist mode; activation, % at 2 µM; hit rate 0.18% among 360,000; P34981; note: 0% is about no effect
Target sequence (P34981 whole entry, looked up): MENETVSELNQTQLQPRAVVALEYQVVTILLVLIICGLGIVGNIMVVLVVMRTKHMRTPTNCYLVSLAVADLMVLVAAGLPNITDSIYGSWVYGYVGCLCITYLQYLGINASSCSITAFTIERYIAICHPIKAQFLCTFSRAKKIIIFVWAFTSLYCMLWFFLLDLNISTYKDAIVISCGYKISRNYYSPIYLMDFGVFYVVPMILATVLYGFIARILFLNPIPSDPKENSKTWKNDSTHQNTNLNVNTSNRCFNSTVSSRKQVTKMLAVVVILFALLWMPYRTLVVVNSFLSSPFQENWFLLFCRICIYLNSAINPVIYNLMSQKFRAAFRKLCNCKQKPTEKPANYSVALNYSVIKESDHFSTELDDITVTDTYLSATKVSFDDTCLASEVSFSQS
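TRHR-expressing cells, plated overnight in medium with 10% serum, were loaded with fluo-8 calcium dye at room temperature. After a 10 s baseline, library compound was pin-added and calcium release was recorded kinetically (ex 480/em 530) as agonist response.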
D1 antagonist: human D1 dopamine receptor antagonism; P21728; HEK293 TREx D1 cells, calcium flux, dopamine EC80; active compounds read low; activity change, negative = inhibition, % at 10 µM; hit rate 3.2% among 360,000; AID 504652; in the data active = activity change below about -30%; note: % is set by controls: 0 for no effect and ±100 for the full control effect
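Tetracycline-induced HEK293 T-REx cells with force-coupled D1 receptor were loaded with a no-wash calcium dye. Compound was added after a 10 s baseline and read kinetically for 180 s; EC80 dopamine was then added and calcium flux followed another 180 s.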
TRHR PAM: allosteric enhancers of human TRH receptor; TRHR cells, fluo-8 calcium fluorescence, EC20 TRH enhancement; P34981; enhancement, % at 2 µM; AID 493056; hit rate 0.66% among 360,000; in the data active = enhancement above about 30%; note: 0% is about no effect
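Enhancer read-out: after compound pinning and an initial kinetic agonist-mode read, an EC20 of TRH (10 nM final) was injected and fluo-8 calcium signal (Ex 480/Em 530) followed at 1 s/cycle for 100 cycles in TRHR-expressing cells.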
* hit, by the source's call. Cut-off read from the data, not from the text of the source, unless noted: active = activation above about 30%; inactive = the rest.

CC1(c2ccccc2)NC(=O)N(CCN2C(=O)c3ccccc3C2=O)C1=O (stereo unspecified) was read as D1 agonist -1, D1 potentiator 1, TRHR agonist 0, D1 antagonist -8 and TRHR PAM 9.
COc1cc2ccccc2cc1C(=O)Nc1ccc(N2CCN(C)CC2)cc1 was read as D1 agonist 9, D1 potentiator -8, TRHR agonist 1, D1 antagonist -61* and TRHR PAM 2.
COc1ccc(CCN(C)Cc2ccc(OC)c(OCc3ccccc3)c2)cc1OC was read as D1 agonist 8, D1 potentiator -5, TRHR agonist 0, D1 antagonist -16 and TRHR PAM -2.
For COc1ccc2[nH]c(=O)c(CN(C(=O)c3cccnc3)c3ccccc3)cc2c1 the results were D1 agonist 0, D1 potentiator 36*, TRHR agonist 0, D1 antagonist 1 and TRHR PAM 12.
`COc1ccccc1CNCC(O)(c1ccc(Cl)cc1)c1ccc(Cl)cc1` gave D1 agonist 6, D1 potentiator 1, TRHR agonist 1, D1 antagonist 23 and TRHR PAM 2.
For CCN1CCN(c2cc(C)c3cc(NC(=O)/C=C/c4cccc(Cl)c4)ccc3n2)CC1 the results were D1 agonist 10, D1 potentiator -1, TRHR agonist 0, D1 antagonist -36* and TRHR PAM 4.
For COC(=O)Cn1c2ccccc2c2nc3ccccc3nc21 the results were D1 agonist 4, D1 potentiator -2, TRHR agonist -1, D1 antagonist -37* and TRHR PAM -2.
Screening O=C(CN1C(=O)NC2(CCCC2)C1=O)Nc1nc2ccc(F)cc2s1 returned D1 agonist 2, D1 potentiator 0, TRHR agonist 1, D1 antagonist 0 and TRHR PAM 2.
`Cc1oc(-c2cccc(Cl)c2)nc1CN1CCC(C(=O)NCCCN2CCN(c3cccc(Cl)c3)CC2)CC1` gave D1 agonist 67*, D1 potentiator -1, TRHR agonist 1, D1 antagonist -39* and TRHR PAM 1.
O=C(NS(=O)(=O)Nc1ccccn1)c1c[nH]c2ccccc12 was read as D1 agonist 0, D1 potentiator -1, TRHR agonist 0, D1 antagonist 3 and TRHR PAM 2.
For CC1=NOC(=O)/C1=C\c1ccc(-c2cccc(Cl)c2)o1 the results were D1 agonist 1, D1 potentiator -4, TRHR agonist 2, D1 antagonist -51* and TRHR PAM -14.
Screening CC(=O)OC1COC(N2CCc3ccccc32)C(OC(C)=O)C1OC(C)=O (stereo unspecified) returned D1 agonist 1, D1 potentiator 1, TRHR agonist 0, D1 antagonist 8 and TRHR PAM 36*.
`Cn1c(-c2c(N)n(CCc3ccccc3)c3nc4ccccc4nc23)nc2ccccc21` gave D1 agonist 77*, D1 potentiator -5, TRHR agonist 20, D1 antagonist 11 and TRHR PAM 2.
`O=C(Nc1ccccc1)N1CCN(c2cccc(C(F)(F)F)c2)CC1` gave D1 agonist 27, D1 potentiator -8, TRHR agonist 2, D1 antagonist -34* and TRHR PAM 6.
Screening Cc1cc(NCc2ccccc2)c2ccccc2n1 returned D1 agonist 6, D1 potentiator -2, TRHR agonist 1, D1 antagonist -13 and TRHR PAM -8.
Screening COC(=O)c1ccccc1SC1CC(=O)N(c2ccccc2)C1=O (stereo unspecified) returned D1 agonist 1, D1 potentiator -2, TRHR agonist -1, D1 antagonist -15 and TRHR PAM -1.
Screening O=C(O)CC(NC(=O)C12CC3CC(CC(C3)C1)C2)c1cccc(Cl)c1 (stereo unspecified) returned D1 agonist 1, D1 potentiator 2, TRHR agonist 0, D1 antagonist 0 and TRHR PAM -1.
For C/C(=N\Nc1ccc([N+](=O)[O-])cc1)c1ccco1 the results were D1 agonist 33*, D1 potentiator -7, TRHR agonist 4, D1 antagonist -3 and TRHR PAM -2.
COc1ccc(Nc2c3ccccc3nc3ccccc23)cc1 was read as D1 agonist 19, D1 potentiator -8, TRHR agonist 0, D1 antagonist -95* and TRHR PAM 0.
For COc1ccc(Cl)cc1NC(=O)CN1CCCCCC1 the results were D1 agonist 2, D1 potentiator 4, TRHR agonist 2, D1 antagonist 8 and TRHR PAM -10.
Screening O=C(CSc1nccn1Cc1ccco1)Nc1ccccc1 returned D1 agonist 3, D1 potentiator -4, TRHR agonist 0, D1 antagonist -3 and TRHR PAM -4.
Screening CCn1c(CN2CCCCC2)nc2cc(NC(=O)c3cc(OC)c(OC)c(OC)c3)ccc21 returned D1 agonist 1, D1 potentiator 0, TRHR agonist 1, D1 antagonist 5 and TRHR PAM 3.
CC1C(=O)Nc2ccc(S(=O)(=O)NCc3ccc(Cl)cc3)cc2NC1=O (stereo unspecified) was read as D1 agonist 0, D1 potentiator -15, TRHR agonist 0, D1 antagonist -3 and TRHR PAM -3.
Screening NC(=O)Cn1c(=O)n(CCCCCC(=O)NCc2ccccc2)c(=O)c2sccc21 returned D1 agonist 1, D1 potentiator -2, TRHR agonist 1, D1 antagonist -39* and TRHR PAM -3.
`C=C1CCC2[C@](C)(CO)[C@H](O)CC[C@@]2(C)[C@@H]1/C=C/C1=CCOC1=O` (stereo partly specified) gave D1 agonist 2, D1 potentiator -6, TRHR agonist 1, D1 antagonist -66* and TRHR PAM -1.
For CC(CCc1ccccc1)NC(=O)C(=O)NCc1ccccc1 (stereo unspecified) the results were D1 agonist 1, D1 potentiator -3, TRHR agonist 0, D1 antagonist 15 and TRHR PAM -1.
For Cc1cc(/C=C2/NC(=O)N(Cc3ccccc3F)C2=O)c(C)n1-c1ccccn1 the results were D1 agonist 2, D1 potentiator -3, TRHR agonist 0, D1 antagonist -43* and TRHR PAM 3.
Screening COc1ccc(CCC(=O)OCC(=O)NCc2ccc3c(c2)OCO3)cc1 returned D1 agonist 12, TRHR agonist 0, D1 antagonist 15 and TRHR PAM -1.
Screening CCOC(=O)c1c(NC(=O)COC(=O)C2CCC2)sc(C(=O)N(C)C)c1C returned D1 agonist 3, D1 potentiator -9, TRHR agonist 0, D1 antagonist -46* and TRHR PAM 1.
Screening CCN1CCc2c(sc(NC(=O)CSc3ccccc3)c2-c2nc3ccccc3s2)C1 returned D1 agonist 403*, D1 potentiator -5, TRHR agonist 147*, D1 antagonist -24 and TRHR PAM -20.
`Cc1cccc(NC(=S)N2CCN(c3cc(C)ccc3C)CC2)c1` gave D1 agonist 5, D1 potentiator -9, TRHR agonist 0, D1 antagonist -35* and TRHR PAM -4.
`O=C(NC1CCN(Cc2ccccc2)CC1)c1ccccc1` gave D1 agonist 2, D1 potentiator -21, TRHR agonist 0, D1 antagonist -19 and TRHR PAM -5.
